Source: PubChem BioAssay (Broad Institute)
CASP6 VEID inh: blocks human caspase-6 cleavage activity | AID 686996 | 350,000 tested, 0.53% active | inhibition, % at 12.5 µM | purified caspase-6, Z-VEID-R110 cleavage fluorescence;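 active = mean inhibition across replicates at least about 35%, with every replicate also reaching that limit, limit read from the data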;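 note: 0% = median of neutral control wells and 100% = no fluorescence left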
SIRT5 inh: blocks human SIRT5 desuccinylation of peptide. 330,000 tested, 1.1% active. inhibition, % at 15 µM. Purified SirT5, succinyl-peptide AMC, trypsin-coupled fluorescence. Q9NXA8. AID 652115; in the data active = inhibition above about 15%
Target sequence (Q9NXA8 whole entry, looked up): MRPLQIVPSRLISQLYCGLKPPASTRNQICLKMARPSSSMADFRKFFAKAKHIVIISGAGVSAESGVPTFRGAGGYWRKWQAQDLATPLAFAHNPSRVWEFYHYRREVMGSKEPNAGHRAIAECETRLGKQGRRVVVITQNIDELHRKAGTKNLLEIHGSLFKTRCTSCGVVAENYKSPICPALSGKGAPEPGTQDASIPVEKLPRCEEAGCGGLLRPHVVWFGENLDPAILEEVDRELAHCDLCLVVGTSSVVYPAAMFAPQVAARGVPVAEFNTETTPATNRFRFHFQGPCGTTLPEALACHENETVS
GSIS activator: primary screen for activators of insulin secretion dependent on glucose, INS-1E cells, GLuc reporter luminescence. AID 743287. activation, % at 16.6 µM. 370,000 tested, 0.61% active. INS-1E GLuc reporter insulin secretion, 2-3 h;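 active = lowest replicate activation of at least 40%, so every replicate reaches that level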;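 note: 0% = median of neutral control wells and 100% = median of IBMX positive control wells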
FGF22 binding: shifts melting point of recombinant human FGF22; Q9HCT0; 340,000 tested, 1.5% active; AID 651658; recombinant FGF22 thermal shift, SYPRO orange fluorescence; percent of sucrose octasulfate shift, DMSO zero; activity (Tm shift, normalised), % at 9.99 µM;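 active = mean Tm shift, scaled 0 neutral to 100 positive control, at about 1.3% or above, every replicate too, limit read from the data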
Target sequence (Q9HCT0 whole entry, looked up): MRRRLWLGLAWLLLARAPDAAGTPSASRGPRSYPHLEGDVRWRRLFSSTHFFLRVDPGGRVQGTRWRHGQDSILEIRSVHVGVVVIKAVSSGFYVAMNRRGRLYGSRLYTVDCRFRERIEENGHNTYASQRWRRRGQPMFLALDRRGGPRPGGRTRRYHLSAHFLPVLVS
ERAP1 inh: blocks human ERAP1 aminopeptidase activity; recombinant ERAP1, Leu-AMC fluorescence, 60 min; inhibition, % at 10.7 µM; AID 652197; 340,000 tested, 0.15% active;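 active = mean replicate inhibition of at least 30%, or all replicates individually reaching that 30% level; inactive = mean below 30% and not every replicate reaching it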;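 note: 0% = neutral control wells and 100% = L-leucinethiol positive control wells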
* hit, by the source's call; / = not tested or not shown; ! = a repeat was not active. A selection: hits, their analogues and other compounds. The true share with any hit is near 3.3%.

SMILES	CASP6 VEID inh	SIRT5 inh	GSIS activator	FGF22 binding	ERAP1 inh
CCCCNCC1CCCO1 (configuration not stated)	-3	-2	41*	0	-1
CC(C)(C)[S@@](=O)N1Cc2cc(C(=O)NCc3ccncc3)nc(-c3cccc(-c4ccncc4)c3)c2[C@H]1CCO	-3	-1	-13	0	-10
COc1ccc(S(=O)(=O)N(C)C[C@H]2Oc3ccc(NC(=O)NC4CCCCC4)cc3C(=O)N([C@H](C)CO)C[C@@H]2C)cc1	-1	20*!	-7	0	-4
C[C@@H]1CN([C@H](C)CO)C(=O)c2cc(-c3cccc(C#N)c3)cnc2O[C@@H]1CN(C)C(=O)C1CCC1	-2	4	5	0	-1
CN(C)CCN(Cc1cccs1)S(=O)(=O)c1csc(C(N)=O)c1	25	33*	7	0	-2
CNC[C@@H]1Oc2ccc(NC(=O)Cc3ccccc3)cc2C(=O)N([C@H](C)CO)C[C@@H]1C	-2	-1	14	0	4
CCS(=O)(=O)c1nc(S(=O)(=O)c2ccc(C)cc2)c(N2CCCC2)s1	2	-2	6	0	1
O=C(COC(=O)CC1CC2CCC1C2)NCc1ccc(Cl)cc1 (configuration not stated)	3	/	/	/	-5
O=[N+]([O-])c1cccc(-c2csc(Nc3ccccc3)n2)c1	6	-1	3	1	-1
O=C(Nc1ccc(F)cc1)N[C@@H]1C[C@@H]2O[C@H](CO)CC[C@@H]2O[C@@H]1CCc1ccc(-c2ccccc2)cc1	1	7	/	-1	-2
COc1cccc(N(CC(=O)NCC2CCCO2)C(=O)CNS(=O)(=O)c2ccccc2)c1 (configuration not stated)	-1	-3	1	44*	-3
Cc1ccc(S(=O)(=O)N2[C@@H](c3ccc(Br)cc3)C(C(=O)O)=CC[C@H]2c2ccc(C(C)C)cc2)cc1	26	15*	-39	0	/
Cn1c(N)c(C(c2ccccc2)c2c(N)n(C)c(=O)n(C)c2=O)c(=O)n(C)c1=O	/	/	41*	/	/
C[C@@H]1CN([C@@H](C)CO)S(=O)(=O)c2ccc(Br)cc2O[C@H]1CN(C)C(=O)c1ccncc1	4	4	6	43*!	2
COc1ccc(NC(=O)Nc2ccc3c(c2)C(=O)N([C@H](C)CO)C[C@H](C)[C@H](CN(C)S(=O)(=O)c2ccc(F)cc2)OCCCC[C@@H](C)O3)cc1	1	1	15	-1	0
O=C(C[C@H]1C[C@H]2c3cc(NS(=O)(=O)c4ccc(F)cc4)ccc3O[C@H]2[C@@H](CO)O1)NCc1ccc(-c2ccccc2)cc1	1	1	-11	/	-1
COc1cc(/C=C2\SC(=S)N(NC(=O)c3ccc(O)cc3)C2=O)ccc1O	9	7	-23	0	2
CCCNC(=O)[C@H]1[C@H](CO)[C@H]2Cn3c(ccc(-c4ccccc4F)c3=O)[C@@H]1N2C(=O)CC	-2	-15	-4	0	1
Cc1ccc(S(=O)(=O)N[C@@H]2CC[C@@H](CCNC(=O)C3CCCC3)O[C@@H]2CO)cc1	-2	2	7	0	-1
CC(C)C1Nc2ccc(C(=O)O)cc2C2C=CCC21 (configuration not stated)	10	23*	16	/	4
CC(C)CC#Cc1ccc([C@@H]2[C@@H](CO)N3C(=O)CN(C(=O)CN4CCOCC4)C[C@@H]23)cc1	2	17*	-1	/	-2
CCc1nc2c(OCc3ccccc3C(=O)OC)cccn2c1N(C)C(=O)c1cccs1	2	2	-20	0	0
CS(=O)(=O)N1CCCCC1c1cc(C(=O)Nc2ccccc2)no1 (configuration not stated)	-2	/	-2	0	-1
O=C(O)c1c(-c2ccc(Cl)cc2)cn2ccccc12	3	-1	-8	43*	-2
C[C@H](CO)N1C[C@H](C)[C@H](CN(C)C(=O)c2cnccn2)Oc2ncc(-c3ccccc3F)cc2C1=O	2	-1	22	0	-1
SMILES	CASP6 VEID inh	SIRT5 inh	GSIS activator	FGF22 binding	ERAP1 inh
Cc1noc(C)c1NC(=O)N(C)C[C@@H]1Oc2ncc(/C=C/c3ccccc3)cc2C(=O)N([C@H](C)CO)C[C@@H]1C	-1	-13	6	0	-2
Cc1ccc2nc(NC(=O)CSc3nc(=O)n(CCN(C)C)c4c3CCCC4)sc2c1	-2	-3	376*	0	-2
CCOc1ccccc1NC(=O)COC(=O)c1ccc(S(=O)(=O)N2CCCC2)cc1	-1	0	12	0	0
C=CCc1ccccc1Oc1cc(OC)nc(N)n1	-3	-6	63*	0	-1
O=C(O)C[C@@H]1C[C@H]2c3cc(NC(=O)NC4CCCC4)ccc3O[C@H]2[C@@H](CO)O1	-2	2	-9	0	0
COc1cc2c(cc1OC)[C@H](C)N(C(=O)NCc1ccccc1)CC2	-3	-5	54*	0	-3
O=C(Nc1ccccc1F)N[C@@H]1CC[C@@H](CCNC(=O)C2CCOCC2)O[C@H]1CO	2	-3	-10	0	2
Nc1nc(SCC(=O)NC2CCCCC2)n[nH]1	95*	-1	12	0	0
O=C(CCn1c(=S)oc2ccccc21)Nc1ccccc1F	2	0	9	44*	0
O=C(Nc1ccc(Br)cc1)Nc1ccccc1F	-2	-2	-10	0	0
CNC[C@@H]1Oc2ccc(NC(=O)CCN3CCOCC3)cc2CC(=O)N([C@H](C)CO)C[C@@H]1C	0	-2	/	/	-2
CN1CCN(S(=O)(=O)c2cccc(C(=O)N(C)CC(=O)Nc3ccc(F)c(F)c3F)c2)CC1	3	-4	35	0	99*
COc1ccc(OC2C(=O)N(c3ccc(C)c(C)c3)C2c2ccc(OC)c(OC)c2)cc1 (configuration not stated)	-3	0	2	44*	-3
C[C@@H]1CN([C@H](C)CO)C(=O)c2cc(C#Cc3cccnc3)cnc2O[C@H]1CN(C)Cc1ccc(F)cc1	/	2	-9	0	/
C[C@@H]1CN([C@H](C)CO)C(=O)c2cccc(NC(=O)Nc3ccc(C(F)(F)F)cc3)c2O[C@@H]1CN(C)C	-1	-3	18	0	-2
CCc1cccc(CC)c1NC(=S)N1CCn2cccc2C1c1ccncc1 (configuration not stated)	-2	17*	-3	42	3
CS(=O)(=O)N(CC(=O)Nc1ccccc1C(=O)N1CCCC1)c1ccc2c(c1)OCO2	0	-2	2	43*	-3
